High-throughput results (PubChem BioAssay)
Compounds with a hit are over-represented: about 3.1% of the library has one in this group of screens.
UBC13 inh = human UBC13 polyubiquitination inhibition; inhibition, % at 20 µM; UBC13 polyubiquitin chain formation, TR-FRET; 330,000 compounds, 0.47% hits; in the data active = inhibition above about 45%, passing the limit was not always enough
Target sequence (P61088 whole entry, looked up): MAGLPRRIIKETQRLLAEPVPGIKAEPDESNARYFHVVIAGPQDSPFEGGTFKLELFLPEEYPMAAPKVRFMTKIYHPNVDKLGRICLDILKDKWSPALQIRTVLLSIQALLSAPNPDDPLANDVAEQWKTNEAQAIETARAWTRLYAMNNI
MEKK2mut PB1 HTS = signal of MEK5 binding to mutant human MEKK2 PB1 domain. AID 1530. percent response, % at 10 µM. 290,000 compounds, 0.35% hits. bead flow cytometry, Alexa488-MEK5 binding to MEKK2 mutant; in the data active = percent response above about 24%, passing the limit was not always enough
ATG4B inhibitor = ATG4B (human) cysteine protease inhibition. ATG4B cleavage of LC3-PLA2, NBD-HPC fluorescence, 1 h. inhibition, % at 8.33 µM. 340,000 compounds, 0.51% hits. AID 504462; in the data active = inhibition above about 40%
Target sequence (Q9Y4P1 whole entry, looked up): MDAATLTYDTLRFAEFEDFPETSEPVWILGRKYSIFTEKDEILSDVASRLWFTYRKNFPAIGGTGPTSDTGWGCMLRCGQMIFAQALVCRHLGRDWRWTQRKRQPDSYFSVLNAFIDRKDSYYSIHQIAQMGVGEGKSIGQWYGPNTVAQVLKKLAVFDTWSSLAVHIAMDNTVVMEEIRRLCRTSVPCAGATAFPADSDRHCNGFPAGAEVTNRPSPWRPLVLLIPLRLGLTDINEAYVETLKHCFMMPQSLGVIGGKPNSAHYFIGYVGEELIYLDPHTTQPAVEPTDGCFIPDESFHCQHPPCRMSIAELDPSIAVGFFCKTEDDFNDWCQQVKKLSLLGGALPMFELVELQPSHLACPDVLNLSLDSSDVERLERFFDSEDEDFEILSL
MEKK2 WT-MEK5 = raises or lowers MEK5 binding to wildtype human MEKK2 PB1 domain; Q9Y2U5; bead flow cytometry, Alexa488-MEK5 binding to MEKK2 WT; actives lie on both sides; binding response (% of control), % at 10 µM; 290,000 compounds, 1.1% hits; AID 1531; in the data active = binding response below about 67% or above about 130%
PREPL inhibitor = inhibits the human prolyl oligopeptidase-like enzyme; recombinant PREPL, fluorescence polarization activity-based probe; inhibition, % at 5.96 µM; 320,000 compounds, 0.68% hits; AID 2751;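 note: 0% = enzyme with DMSO and 100% = wells lacking enzyme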
MEKK3 PB1 HTS = raises or lowers MEK5 binding to the human MEKK3 PB1 domain. 290,000 compounds, 1.4% hits. binding response (% of control), % at 10 µM. Q99759. bead-based flow cytometry, Alexa488-MEK5 binding to MEKK3; actives lie on both sides; 0 = blocked by unlabeled MEK5, 100 = vehicle;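 active = binding response more than 3 SD above or below the average of its plate-row segment, actives on both sides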;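 note: Alexa488 bead fluorescence after subtracting the streptavidin-only scavenger bead signal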
PREPL inh cf = confirmation of human PREPL enzyme inhibitors; shares compounds with PREPL inhibitor; recombinant PREPL, fluorescence polarization activity probe; inhibition, % at 5.96 µM; 2,000 compounds, 67% hits;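 note: 0% = protein with DMSO and 100% = wells lacking protein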
An asterisk follows results filed as active; x = no result shown. Cut-off read from the data, not from the text of the source, unless noted: active = inhibition above about 43%; inactive = the rest.

SMILES	UBC13 inh	MEKK2mut PB1 HTS	ATG4B inhibitor	MEKK2 WT-MEK5	PREPL inhibitor	MEKK3 PB1 HTS	PREPL inh cf
Cc1ccc(C(=O)Oc2cc(C)n(C)c(=O)c2)cc1	-7	8	-2	105	47*	103	26
CN(C)c1ccc(S(=O)(=O)N2CCCCC2)cc1NC(=O)CCNC(=O)c1ccco1	-2	x	-8	x	1	x	x
COc1ccc(Cn2nnc3ccccc32)cc1	17	x	0	x	50*	x	37
O=C(Cc1ccccc1)Nc1cccc(N2CCCC2)c1	1	1	-7	95	51*	95	19
COc1ccccc1-c1nc(C#N)c(N2CCN(c3ccccc3)CC2)o1	4	4	-1	106	48*	106	39
COc1ccc(/C=C2/Sc3ccc(C(=O)NCCCN4CCOCC4)cc3NC2=O)cc1OC	8	8	-24	118	40	100	x
COc1ccc(N2CCN(c3nc4c(C)cccn4c(=O)c3/C=C(\C#N)C(N)=O)CC2)cc1	9	1	2	103	54*	102	53*
c1ccc(CN2CCN(c3nc(N4CCOCC4)c4ccccc4n3)CC2)cc1	4	1	4	104	46*	98	39
CCOc1ccc(CNCCNC(=O)c2nonc2N)cc1	-10	-1	-3	100	-1	106	x
O=C(CNC(=O)c1ccco1)NCC(c1ccco1)N1CCCCC1 (stereo not given)	10	x	-4	x	73*	x	13
Cn1c2c(c3ccccc31)CCN(CCCCN1CCN(c3ccccc3)CC1)C2=O	x	x	0	x	x	x	x
Cc1cc(Oc2ccccc2F)nc(NCc2ccccc2)n1	11	x	15	x	x	x	x
O=c1cc(O)c2ccc(O)cc2o1	-3	1	7	80	11	81	x
CCN(C(=O)c1ccc(S(=O)(=O)N2CCC(C)CC2)cc1)C1CCS(=O)(=O)C1 (stereo not given)	-2	x	-8	x	2	x	x
O=C(CCC(=O)Nc1nnc(C2CCCCC2)s1)NCc1ccc(F)cc1	-8	3	3	99	12	98	x
COC(=O)CCC(=O)OC1(C)C(=O)C=C2C=C(C3CC3)N(CCCOC(C)C)C=C2C1=O (stereo not given)	-54	1	-1	95	28	86	x
CCOC(=O)C(NC(=O)Nc1ccc(F)cc1F)(Oc1ccccc1)C(F)(F)F (stereo not given)	5	0	2	109	3	120	x
CCN(CC)c1ccc(-c2nn3c(-c4ccccc4OC)nnc3s2)cc1	18	-11	18	88	57*	91	39
Cc1ccc(S(=O)(=O)Oc2ccc3ccc(O)cc3c2)cc1	-2	4	-1	98	16	104	x
Fc1ccc(N2CCN(c3cnc4ccccc4n3)CC2)cc1	5	6	-6	107	45*	109	39
Cc1cc2ccccc2n1CCNC(=O)Cc1ccccc1	13	-4	-13	82	29	105	x
Cc1occc1-c1nnc(SCc2nc3ccccc3c(=O)n2CC#N)n1C	3	2	-4	94	43*	95	40
CCN(CC)S(=O)(=O)c1ccc(N2CCOCC2)c(NC(=O)COc2ccccc2)c1	-7	-6	26	91	5	96	x
CCCN1CCC(NC(=O)Nc2cc(Cl)ccc2OC)CC1	18	0	-11	108	0	108	x
CCOC(=O)C1CC2=C(CCCC2=O)N(Cc2ccccc2)C1=O (stereo not given)	x	x	10	x	x	x	x
SMILES	UBC13 inh	MEKK2mut PB1 HTS	ATG4B inhibitor	MEKK2 WT-MEK5	PREPL inhibitor	MEKK3 PB1 HTS	PREPL inh cf
O=C(COc1ccccc1[N+](=O)[O-])Nc1ccc(N2CCN(C(=O)c3cccs3)CC2)cc1	14	7	-8	103	44*	108	64*
Cc1ccc(C2CC(c3ccc(C)cc3)n3nc(N)nc3N2)cc1 (stereo not given)	8	1	2	98	53*	98	48*
O=C(Cc1nc2ccccc2[nH]1)c1ccc(Cl)cc1	-2	-2	10	99	-16	104	x
Nc1[nH]nc2c1NN(c1ccc(Cl)cc1Cl)N2	-20	-5	8	88	43*	84	13
CCc1nc(N2CCCCC2C(=O)O)c2oc3ccccc3c2n1 (stereo not given)	14	6	-9	97	4	106	x
O=C(Nc1ccccc1)C1=C[C@@H](c2coc3ccccc3c2=O)C[C@@H](OCc2ccc(CO)cc2)O1	-5	3	20	99	49*	101	48*
O=C(N/N=C1\CCCc2c1[nH]c1ccc(Cl)cc21)c1ccncc1	-12	x	-8	x	45*	x	55*
O=C(CSc1nc2ccc(NC(=O)c3ccccc3C(=O)O)cc2s1)Nc1ccc(F)c([N+](=O)[O-])c1	-10	-7	29	94	51*	101	14
COc1ccccc1Nc1c2c(nc3ccc(N)cc13)CCCC2	-9	-2	-1	103	44*	100	27
CC(C)N(C)Cc1nnnn1CC(=O)NCCc1cccc(C(F)(F)F)c1	-3	7	-2	108	7	105	x
N#Cc1nc(/C=C/c2ccccc2)oc1NCCCN1CCOCC1	14	1	-2	102	47*	104	39
O=C(C[C@H]1C/C=C\CC[C@H](Cc2ccc(F)cc2)C(=O)OC[C@H]2CCCN2C1=O)N[C@@H](CO)Cc1ccccc1	14	x	-25	x	61*	x	53*
CCCN(CCC)C(=O)c1cc(S(=O)(=O)N2CCCCC2)c[nH]1	4	2	-10	103	-3	103	x
O=C(C1CC(=O)N(c2ccc3c(c2)OCCO3)C1)N1CCN(c2ccccc2O)CC1 (stereo not given)	-1	5	-2	105	45*	103	41
CN(C)c1ccc(CNc2ccc3c(c2)ncn3C(C)(C)C)cc1	0	4	-6	107	43*	103	28
COc1ccc(CCN(C(=O)c2cccc(F)c2)C2CC(=O)N(c3ccc(OC)cc3)C2=O)cc1 (stereo not given)	5	8	-13	98	-4	100	x
Cc1ccccc1OCC(=O)Nc1ccc(N2CCN(C(=O)c3ccco3)CC2)cc1	-8	-3	-6	98	58*	101	48*
COc1ccc(C2c3[nH]c4ccccc4c3CCN2Cc2cccn2-c2ncccn2)cc1C (stereo not given)	2	2	3	127	-8	117	x
CC(C)(C)[C@@H]1COC(=O)[C@H](Cc2ccc(F)cc2)CC/C=C\C[C@@H](CC(=O)NCCO)C(=O)N1	-3	x	-7	x	49*	x	35
COC(=O)[C@@]12CCCN1[C@H](c1ccc(-c3ccc(OC)cc3)cc1)[C@@H]1C(=O)N(C)C(=O)[C@@H]12	3	x	-4	x	20	x	x
